Screening data (PubChem)
In the library only some 21% were active in any assay of this set; here they are far more common.
CHX counter = counter-screen for Shiga toxin inhibitors: cycloheximide protein synthesis inhibition; hit rate 12% among 300,000; AID 2314; max response, %; cell reporter, cycloheximide protein synthesis inhibition counterscreen; in the data active = max response mostly above about 13%, no sharp cut-off; inactive = mostly below about 14%; also: read at 38.3 µM for the half of the compounds with a filed dose
SARS PLpro yeast = SARS-CoV PLP inhibition in yeast; S. cerevisiae expressing SARS-CoV PLpro, growth rescue; Potency, µM (titrated, usually from 32.9 µM), actives largely listed as activators; hit rate 0.19% among 330,000; AID 485353; also: nearly all actives have a fitted effect of over 55% in size
Pf growth 96h = inhibits malaria parasite growth, 96 h; P. falciparum luciferase reporter growth, 96 h; Potency, µM (highest dose often 28.7 µM), actives largely listed as inhibitors; hit rate 6.9% among 320,000; active = well fitted inhibition curve with a large enough effect; inconclusive = small, poorly fitted or top-dose-only effect, or another doubt; inactive = no such curve, though single readings can be large or run the other way
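Cell-based qHTS: luciferase-tagged P. falciparum in erythrocytes (2% hematocrit, 0.05% parasitemia final) incubated with compounds for 96 hours, 37 C, 5% CO2; luciferase detection reagent then added and luminescence measured.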
Shiga inhibitor = inhibitors of Shiga toxin in Vero cells; inhibition, % at 38.7 µM; Vero cells, Shiga toxin protein synthesis inhibition reporter; hit rate 9.2% among 290,000; in the data active = inhibition mostly above about 28%, no sharp cut-off; inactive = mostly below about 43%
NS1 function inh = inhibitors of influenza NS1 protein function; Potency, µM (highest dose often 46.1 µM); hit rate 0.4% among 270,000; also: actives are rising curves; nearly all actives have a fitted effect of over 50% in size
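Read-out: OD600 growth recovery of NS1-expressing budding yeast. Cells grown overnight at 30C in -URA glucose medium, washed, resuspended and diluted 1:100 in 2% galactose assay medium, pH 6.0. Same strain lacking NS1 served as positive control.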
Pf growth 48h = P. falciparum growth inhibition at 48 hours (one generation). P. falciparum luciferase growth in erythrocytes, 48 h. Potency, µM (doses to about 28.7 µM), most hits filed as inhibitors. hit rate 5.9% among 310,000; active = well fitted inhibition curve with a large enough effect; inconclusive = small, poorly fitted or top-dose-only effect, or another doubt; inactive = no such curve, though single readings can be large or run the other way
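Parasite viability was followed by luminescence of a genomically integrated firefly luciferase. Cultures held 0.1% parasitemia at 2% hematocrit (final), incubated under 5% CO2 at 37 C.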
A number is an active result; n = inactive; u = inconclusive; x = no result given; + = active, no number; [ ] = dose if it differs, or a comment. Unless noted, calls follow the shape of the full dose curve.

SMILES | CHX counter | SARS PLpro yeast | Pf growth 96h | Shiga inhibitor | NS1 function inh | Pf growth 48h
O=C(CSc1nc2ccccc2[nH]1)Nc1ccc2c(c1)CCC2 | n | n | n | n | n | n
Cc1ccc(C(=O)NC2CCCC2)s1 | 11.2 | n | n | n | n | n
COc1ccc(CN2CC(=O)N3[C@H]4c5ccc(OC)cc5OC[C@@H]4[C@H](c4ccccc4)[C@]3(C)C2=O)cc1 | x | n | u | x | x | 4.65µM
O=C(Nc1ccc2c(c1)oc1ccccc12)c1ccc2c(c1)OCO2 | 45 | n | u | n | n | n
COc1ccc(OCC(O)CNC(=O)Nc2ccc(F)cc2)cc1 (stereo not given) | n | n | n | n | n | n
CC(C)n1cc(C(=O)N2CCCC(Nc3ccc(F)c(F)c3)C2)cn1 (stereo not given) | 26.9 | n | n | n | n | n
Cc1cc2ncn(C(=O)N3CCC(C)CC3)c2cc1C | 27.9 | n | n | 66.7 | n | n
O=C(COC(=O)c1ccc(Cl)nc1)Nc1ccc2c(c1)CCC2 | x | n | x | x | x | x
COc1ccc(-c2nc(-c3ccc(O)cc3O)cs2)cc1OC | 30 | n | u | 55 | n | n
CC[N+]1(C)CCC(=C2c3ccccc3CC(=O)c3sccc32)CC1 (stereo not given) | n | n | 12µM | n | n | u
CCc1ccc2oc(=O)cc(CN3CCN(c4ccc(F)cc4)CC3)c2c1 | n | n | u | n | n | u
Cc1ccc[n+](C(C)C(=O)c2ccc(Cl)cc2)c1 (stereo not given) | n | n | n | n | n | u
C/C(=C\C(=O)Nc1cc(C)on1)c1ccccc1 | 37 | n | n | 57 | n | u
O=C(Nc1ncccc1O)c1ccc2c(c1)OCO2 | x | n | 4.1µM | x | x | 9.3µM
CC(C)NC(=O)CC1(C(=O)NCc2ccc(Cl)cc2)CCCC1 | n | n | n | n | n | n
Cc1[nH]nc(SCC(=O)N2CCCCC2)c1[N+](=O)[O-] | 23 | n | n | n | n | n
CC(Oc1ccc(F)cc1)C(=O)Nc1cc(S(=O)(=O)N2CCCCC2)ccc1N1CCOCC1 (stereo not given) | x | n | 9.3µM | x | x | 8.3µM
COc1ccccc1CCNC(=O)c1nc(-c2cccs2)no1 | 29.2 | n | n | 66.6 | x | n
O=C(NNc1c2ccccc2nc2ccccc12)c1ccccc1Cl | n | n | u | n | n | u
CC1CCN(CC(=O)N(C)c2c(N)n(Cc3ccccc3)c(=O)[nH]c2=O)CC1 | x | n | n | x | x | n
COC(=O)c1ccc(NC(=O)C2CC(=O)N(c3ccc(C)cc3)C2)cc1 (stereo not given) | 16.7 | n | n | n | n[9.22 µM] | n
COc1ccccc1NC(=O)c1sc(Cl)nc1C | n | n | u | n | n | u
NC(=O)c1ccsc1NC(=O)COC(=O)CCOc1ccccc1 | n | n | n | n | n | n
CCN(CC)C(=O)CSc1nnc2cc(C)c3ccccc3n12 | n | n | u | n | x | n
C(C#CCCCCCCCCC[n+]1ccccc1)#CCCCCCCCCC[n+]1ccccc1 | n | x | 0.093µM | n | n | 0.29µM
SMILES | CHX counter | SARS PLpro yeast | Pf growth 96h | Shiga inhibitor | NS1 function inh | Pf growth 48h
COc1ccc(/C=N/N2CCN(C)CC2)cc1OC | n | n | n | n | n | n
c1ccc(-c2nnsc2-c2ncc[nH]2)cc1 | n | n | n | n | n | n
CCCN1CCN(CCCNC(=S)Nc2ccc(OC)cc2)CC1 | n | n | u | n | n | n
O=C(CS(=O)(=O)Cc1ccccc1)Nc1nc2ccccc2s1 | n | n | n | n | n | n
COc1cccc(OCCCN2CCN(S(=O)(=O)c3ccc(NC(C)=O)cc3)CC2)c1 | n | n | u | n | n | x
CC(=O)Nc1c(-c2ccccc2)nc2ncccn12 | n | n | n | n | n | x
Nc1c(-c2ccccc2)cnn1-c1cccc(C(F)(F)F)c1 | 68 | n | n | 83 | n | n
CCn1c(=O)c(CCC(=O)NCC2CCCO2)c(C)c2c(C)nn(-c3ccccc3)c21 (stereo not given) | n | n | n | n | n | n
